In publication PMC7819943, “Rice protein-binding microarrays: a tool to detect cis-acting elements near promoter regions in rice”:
Whole data set: some 68,000 sequences, median “fluorescence intensity (a.u.)” near 9,100, cut for the highest 2% near 16,000. The entries come from a sample that favours the highest values as a whole.

biological target: OsWRKY34 (Oryza sativa, UniProt Q0JBA9 1-250); test: protein-binding microarray (RPBM); PBS, 2% BSA, 51.3 ng/ul salmon testes DNA, 50 uM zinc acetate, 200 nM TF, 25 C, 1 h; high values mean tight binding; settings: protein: recombinant; tags: N-terminal polyhistidine and DsRed monomer fusion (pET32a); label: CyDye5-dUTP incorporated in the synthesized complementary strand; 3' TTTTT single-stranded linker to array surface; dsDNA, one strand shown
Method in brief: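 Transcription factors were made in E. coli BL21-CodonPlus as N-terminal fusions to a polyhistidine tag and DsRed, then purified on Ni–NTA. After primer extension with Cy5-dUTP and blocking with 2% BSA, a custom Agilent array was exposed for 1 h at 25 °C to 200 nM protein in PBS, 2% BSA, salmon testes DNA and 50 µM zinc acetate. Washed arrays were scanned on an Axon 4000B, and the binding signal is per-feature fluorescence intensity in arbitrary units.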

Sequence of OsWRKY34 (Q0JBA9 entry or part of it): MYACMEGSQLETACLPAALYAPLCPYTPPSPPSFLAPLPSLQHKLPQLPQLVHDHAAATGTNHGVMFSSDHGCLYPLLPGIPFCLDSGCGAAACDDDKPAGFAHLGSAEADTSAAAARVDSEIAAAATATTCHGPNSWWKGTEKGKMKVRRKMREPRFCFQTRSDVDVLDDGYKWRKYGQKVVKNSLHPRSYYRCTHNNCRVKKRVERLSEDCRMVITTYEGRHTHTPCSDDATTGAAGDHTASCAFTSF

Sequence | binding signal
CTAGCTCACACACAATTGCATACACCTAGCTCAAAAGCCTCGGAGTCACCTAGTGCAG | 9080 fluorescence intensity (a.u.)
AGTTGTGGACTGGAAGAGAGGGGAGGCATGGGGACAAAGACGGAGTCACCTAGTGCAG | 9320 fluorescence intensity (a.u.)
CACTAATTGATCAATTGCACAACAAATTGCTTGAATAACGCGGAGTCACCTAGTGCAG | 65500 fluorescence intensity (a.u.)
GGGTTTTTTATATACTGGTAAATATTCGCTACCGTATTCGCGGAGTCACCTAGTGCAG | 9130 fluorescence intensity (a.u.)
AGGTGTAATAGTATTTTGTTGTCTAATTGGTTTTGATTGTCGGAGTCACCTAGTGCAG | 11400 fluorescence intensity (a.u.)
ATCCGTTGCCCTCGCTCCTATAACTGCGTTGACATGTCGCCGGAGTCACCTAGTGCAG | 9550 fluorescence intensity (a.u.)
GGCGCTTCTAGGGTTTGGTGGGGTTCGGGCGGGCGCGCCGCGGAGTCACCTAGTGCAG | 15600 fluorescence intensity (a.u.)
CAACATCTTCTTTAGTTGCTCACACTTTTTCTTAGAATCACGGAGTCACCTAGTGCAG | 8340 fluorescence intensity (a.u.)
TCTCCCCTTTCTGCTTCTGCTGCTTCTCCCTTTCCCTCTCCGGAGTCACCTAGTGCAG | 8200 fluorescence intensity (a.u.)
ATTCTGTTATGAACTATGTAAACCTTCTCATGTATATTCACGGAGTCACCTAGTGCAG | 8840 fluorescence intensity (a.u.)
AGGGGAGGTAGGTAAGAAGATTGAACAGTGGAGGGTTGTACGGAGTCACCTAGTGCAG | 9840 fluorescence intensity (a.u.)
GCTACTGGTGCCGGCCGCCGTCCTCCTGCTTCCGCCGCCGCGGAGTCACCTAGTGCAG | 9560 fluorescence intensity (a.u.)
CAAACGTACTCCTACTCTCCAAGCAGCCTATATAAACCACCGGAGTCACCTAGTGCAG | 8590 fluorescence intensity (a.u.)
TCCATGGATATTTTGTCTCTTCTGCTTGATCACTAGGCCCCGGAGTCACCTAGTGCAG | 10100 fluorescence intensity (a.u.)
TCTACGGGTATCCCGCGTCGACAATATTCCCATGCATTTACGGAGTCACCTAGTGCAG | 10900 fluorescence intensity (a.u.)
TTAGTATAGCTGTATTCTTCCCAACTTCCTATTTTCCTCTCGGAGTCACCTAGTGCAG | 8540 fluorescence intensity (a.u.)
GCAATTATTAATGTACCGCTCCGTTTTCATTTTTGGGTTGCGGAGTCACCTAGTGCAG | 8630 fluorescence intensity (a.u.)
ATCACAATAGTAACTATACTCTACAATCCATGGTTTCTTACGGAGTCACCTAGTGCAG | 8960 fluorescence intensity (a.u.)
TAATTTTACTCGATACTCTATGTACCCCTGAAATTTCGCTCGGAGTCACCTAGTGCAG | 9560 fluorescence intensity (a.u.)
CTTCTTATCTCCCATATCTTAGGGTGTGTTTCGTTTTATGCGGAGTCACCTAGTGCAG | 8050 fluorescence intensity (a.u.)
AACCACCACAAGCCGTTAACCCCGTTGTTTACCTCCTCCTCGGAGTCACCTAGTGCAG | 8190 fluorescence intensity (a.u.)
TGACGTTTGACCAAAGTTTTCTTCAATTTTTCAGAAATGGCGGAGTCACCTAGTGCAG | 9900 fluorescence intensity (a.u.)

Sequence | binding signal
AGTCAAATTTGTTTTTTTTCGTTGCAACTTGTATAATTTACGGAGTCACCTAGTGCAG | 9430 fluorescence intensity (a.u.)
CCCAAATCCATCCAGCCCGTCGCCGCCCGCCGCCCGCCGCCGGAGTCACCTAGTGCAG | 8860 fluorescence intensity (a.u.)
GAGGGAGGGAGGGAGGGAGGGCGTGTAGCGTAGTTGGTGTCGGAGTCACCTAGTGCAG | 18800 fluorescence intensity (a.u.)
CGGTAGGCGTACGTGGAGACCGGTGGAATTCGTCAAAACCCGGAGTCACCTAGTGCAG | 55000 fluorescence intensity (a.u.)
TCCAATCTGTGCTGCCTTTATATTAGTTCCACCAAGAAGACGGAGTCACCTAGTGCAG | 9380 fluorescence intensity (a.u.)
ATACCTCTTGTGTATTAATTAAACATTAGTGTTTCTGTTCCGGAGTCACCTAGTGCAG | 48000 fluorescence intensity (a.u.)
TTTCTTGGTCTTTGGGTTAAATGTGGTTATGCCTTATATTCGGAGTCACCTAGTGCAG | 8260 fluorescence intensity (a.u.)
CTCCACTGCTCTGATGCTCTCTCTCTCTCTCTCTTCACGCCGGAGTCACCTAGTGCAG | 10800 fluorescence intensity (a.u.)
GACATATTTTTTTCTCCTCTCTTTTTTCATTTGTTTTTTTCGGAGTCACCTAGTGCAG | 11600 fluorescence intensity (a.u.)
TCAACCATAATCACTAGTGTCACAAACACCTTGAAATTCACGGAGTCACCTAGTGCAG | 8120 fluorescence intensity (a.u.)
GCTTCTGCTTCTTCTTGTTCTTGTTGCTGTTGGTAATACTCGGAGTCACCTAGTGCAG | 11000 fluorescence intensity (a.u.)
ACCGATGACTTTTGGCAAAACTTACAGTAAAACTGCTTATCGGAGTCACCTAGTGCAG | 8850 fluorescence intensity (a.u.)
ATGACATACTAATAGATGATACTATTGACTTTTTTTCTATCGGAGTCACCTAGTGCAG | 9980 fluorescence intensity (a.u.)
CTTCTACTGCGTCGACTTGGAATTTTGCCGAATCTTTTTTCGGAGTCACCTAGTGCAG | 10400 fluorescence intensity (a.u.)
CTTGGGGAAGGCGGCGGGTGTCGGGGAGGGCGAGGGTATCCGGAGTCACCTAGTGCAG | 18000 fluorescence intensity (a.u.)
CCTGATCGGATTTGGTTGGCTGGTGCTCTAGATGATGTACCGGAGTCACCTAGTGCAG | 8170 fluorescence intensity (a.u.)
ACCACTTGGCTTTCTTTCTTTTATCCGGTTAGTTCCGGCGCGGAGTCACCTAGTGCAG | 8090 fluorescence intensity (a.u.)
TCCTTTGACTTTTTAACCAGCTGTCTACTAGTAGTACTACCGGAGTCACCTAGTGCAG | 17800 fluorescence intensity (a.u.)
TGACTTTTTAGCATATGTTTGACCGCTCGTCTTATTCAAACGGAGTCACCTAGTGCAG | 8220 fluorescence intensity (a.u.)
GTCCTGCTGCTTCCGCCGCCGCCACCGTCCTGCTGCTTCCCGGAGTCACCTAGTGCAG | 9500 fluorescence intensity (a.u.)
GGCGGGGCGGCGGAGGTGGTGGTGGGGAGGGCGAGAGATGCGGAGTCACCTAGTGCAG | 23400 fluorescence intensity (a.u.)
TCGTTTCAAAATACTTGACACCGTTGACTTTTTAGTACGTCGGAGTCACCTAGTGCAG | 23300 fluorescence intensity (a.u.)
